Compound activity deposited in PubChem BioAssay by Broad Institute.
The list is a sample of the results.
aSyn 5UTR act: Activators working through SNCA 5'UTR binding (MLPCN) | alpha-synuclein 5'UTR reporter, activators screen | activity score, % (tested at 7.5 µM), hits read low | actives 7.1% (n = 300,000) | AID 1814; in the data active = activity score below about -60%
* = called active by the depositor.

SMILES	aSyn 5UTR act
CC(=O)Nc1ccc(/C=C/c2noc(-c3ccccc3O)n2)cc1	-163*
O=C(CSc1nnc(-c2cccnc2)o1)Nc1cccc(Cl)c1	-119*
O=C(O)c1ccccc1C(=O)Nc1ccc(-c2csc(-c3ccccc3)n2)cc1	-64*
CCOc1ccc(C(=O)Nc2nc3ccccc3[nH]2)cc1OCC	-172*
Cc1ccc(N2C(=O)CC(SCC(=O)Nc3ccc(S(N)(=O)=O)cc3)C2=O)cc1 (stereo not drawn)	-76*
Cc1cc(NC(=O)CCCS(=O)(=O)c2nc(-c3cccs3)cc(C(F)(F)F)n2)no1	-92*
CCCS(=O)(=O)c1cnc(C2COc3ccccc3O2)nc1N (stereo not drawn)	68
CCn1c(O)c(/C=C2\C=NN=C2c2ccccc2)sc1=S	67
c1ccc2[nH]c(SCc3cscn3)nc2c1	-104*
CNC(=O)c1[nH]nc2c1CCc1cc(OC)ccc1-2	-105*
COc1cc2c(cc1OC)-c1cc(Nc3ccc(N(C)C)cc3)nc(=O)n1CC2	52
COc1ccc(-c2cc(=O)c3cc(O)ccc3o2)cc1	-121*
O=c1cc(-c2ccccc2Cl)oc2c(Br)ccc(O)c12	-130*
CCOC(=O)Nc1sc2c(c1C#N)CCC(C)C2 (stereo not drawn)	-161*
COc1ccccc1NC(=O)CSc1nnc(-c2ccccc2)o1	-90*
COc1ccc2oc(C(=O)NCC3CCCO3)c(C)c2c1 (stereo not drawn)	-126*
CCc1ccc(CCC(=O)Nc2ccc(Cl)cc2)o1	-67*
Cc1ccccc1NC(=O)Nc1ccc2c(c1)OCO2	-129*
O=C(Cc1ccccc1)N/N=C/c1ccccc1OCc1ccc(Cl)cc1	-95*
COc1cc(/C=N\n2nnnc2N)ccc1OCc1ccc(F)cc1	-65*
Cc1cc(NC(=O)CSc2nc3ccsc3c(=O)n2Cc2ccccn2)n[nH]1	-79*
CCOc1ccc(NC(=O)c2nsc(Cl)c2Cl)cc1	-117*
COc1cc(CNc2ccc(NC(C)=O)cc2)ccc1OCc1ccccc1C	-122*
CN1CCN(C(=O)c2cc(COc3ccccc3)on2)[C@@H](c2ccccc2)C1	-166*
Fc1ccc(NCc2cn3ccccc3n2)cc1	-174*
SMILES	aSyn 5UTR act
Cc1cc(=O)[nH]c(N/N=C/c2ccc(Br)s2)n1	-119*
CN(CCCC1CCCC1)C(=O)CCc1nnc(-c2ccccc2)o1	-139*
COc1ccc(C(=O)/C=C/c2ccc(F)cc2)c(OC(=O)c2ccc([N+](=O)[O-])cc2)c1	-122*
CC1=C(C(=O)Nc2ccccn2)C(c2ccc(Br)cc2)NC(=S)N1 (stereo not drawn)	-106*
CCc1nnc(NC(=O)CSc2ccc(-c3nc4ccc(C)cc4[nH]3)cn2)s1	-159*
CC1CN(C(=O)c2ccc(COc3ccc(C(C)C)cc3)o2)CC(C)O1 (stereo not drawn)	-110*
CCc1cc2c(=O)c(-c3nc4ccccc4[nH]3)coc2cc1OC(=O)N1CCOCC1	-75*
O=c1[nH]c(COc2ccc(Br)cc2Cl)nc2ccccc12	-167*
CCCCOc1ccc(NC(=O)C(=O)NCCCn2ccnc2)cc1	66
O=C(Nc1ccc2c(c1)nc1n2CCOC1)c1ccccc1	-80*
CN(C(=O)c1cc2c(=O)n3ccccc3nc2n1C)C1CCCCC1	-90*
O=C(Nc1ccon1)c1cc2c(s1)CCCC2	-113*
CC(=O)CN1Cc2ccccc2/C1=N\C(=O)Nc1ccccc1	-73*
C=CCc1ccc(OCc2ccc(C(=O)Nc3ccc(NC(C)=O)cc3)o2)c(OC)c1	-74*
Cc1ccc(NC(=O)c2cccc(C(=O)OC(C)C)n2)c(Br)c1	-73*
Cc1ccc2nc(-c3cccc(S(=O)(=O)N(C)C)c3)cn2c1	-171*
CCCCN1C(=O)Cc2c1nc(N)c1c(N)nc(N(CCC)CCC)c(C#N)c21	55
C/C(=N\NC(=O)COc1ccc(C(C)(C)C)cc1)c1cc2ccccc2o1	-109*
CCCC(=O)NC(c1ccccc1Cl)c1ccc2cccnc2c1O (stereo not drawn)	68
CCOC(=O)c1sc(-c2cccs2)nc1C	-65*
Cc1ccc(-c2nc3ccccc3o2)cc1NC(=S)NC(=O)c1cc2ccccc2o1	-111*
Cc1ccc(OCc2ccc(C(=O)N3CCOCC3)cc2)cc1C	-66*
Cc1ccc(/C=N/NC(=O)c2n[nH]c3c2CCCC3)cc1	77
CCc1ccc(C2=NN(S(C)(=O)=O)C(c3cccs3)C2)cc1 (stereo not drawn)	-92*
Cc1cc(=O)n2nc(-c3ccccc3)sc2n1	-99*
SMILES	aSyn 5UTR act
C/C(=N\Nc1ccccc1[N+](=O)[O-])c1ccccc1O	-221*
CSc1ccc(/C=N/Nc2ccc(Cl)c(C(=O)O)c2)cc1	-134*
Cc1cc2ccccn2c1C(=O)Nc1ccc(Cl)cc1	-117*
CCC(C)[C@H](NC(=O)N1CC(=O)Nc2ccccc21)C(=O)Nc1ccccc1C (stereo partly drawn)	-95*
Oc1ccccc1C(Nc1nccs1)c1ccc2cccnc2c1O (stereo not drawn)	77
Cc1ccc(NC(=O)CNC(C)c2ccccc2)cc1 (stereo not drawn)	-73*
